# Measured values taken from PubChem BioAssay (EPA / NIEHS).
# “And” between values parts separate entries of the source, which are not always exact repeats. Equal values may be shown once. A structure can be active in one record and inactive in another. The source made the active and inactive calls. How the source made its calls: active means hit-call score of the fitted dose curve at least 0.9, where 1 is the maximum; inactive means score below 0.9.
# Tests used:
# [1] = ATG_EGR_CIS: Attagene CIS-FACTORIAL HepG2 Assay for human Early Growth Response 1 (EGR1) (AID 2282938); conditions: HepG2 Attagene CIS-FACTORIAL EGR reporter mRNA; actives raise or lower the signal
# In short: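 Read-out: fluorescent reporter-mRNA fragments resolved by capillary electrophoresis after RT-PCR, 24 h post-dose in transiently transfected HepG2. Endogenous transcription-factor activity reported via cis-element-regulated reporter units; gain or loss fitted relative to DMSO.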
# [2] = ATG_M_19_CIS: Attagene CIS-FACTORIAL HepG2 Assay for M19 Transcription Factor (Internal Marker) (AID 2282939); conditions: HepG2 Attagene CIS-FACTORIAL M19 internal marker reporter; actives raise or lower the signal
# In short: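 Signals come from fluorescence of labelled reporter-specific PCR fragments resolved by capillary electrophoresis, following 24 h treatment of HepG2 cells transfected with cis-promoter reporter units; activity was fitted in both directions relative to DMSO.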
# [3] = ATG_ERE_CIS: Attagene CIS-FACTORIAL HepG2 Assay for Estrogen Response Element (ERE) (AID 2282940); conditions: HepG2 ERE cis-reporter, Attagene RNA transcript; actives raise or lower the signal
# In short: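 Fluorescence of capillary-separated, FAM-labelled reporter cDNA fragments indicates reporter mRNA levels in HepG2 cells exposed to chemicals for 24 h. Transient transfection with cis-regulated units; data fitted in both directions against DMSO.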
# [4] = ATG_Ets_CIS: Attagene CIS-FACTORIAL HepG2 Assay for human Erythroblast Transformation Specific (ETS) (AID 2282941); conditions: HepG2 ETS cis-reporter transcription; AC50: actives raise or lower the signal unless noted; outcome: actives raise or lower the signal unless noted
# In short: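 HepG2 cells transfected with multiple cis-regulated reporter units measuring endogenous ETS-driven transcription, 24 h after dosing. Reporter mRNA quantified by RT-PCR with capillary electrophoresis; bidirectional fit relative to DMSO.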
# [5] = target: Hepatocyte nuclear factor 3-beta (Homo sapiens) (UniProt Q9Y261); assay: ATG_FoxA2_CIS: Attagene CIS-FACTORIAL HepG2 Assay for human Forkhead box A2 (FOXA2) (AID 2282942); conditions: HepG2 cis-reporter transcription factor activity, 24 h; actives raise or lower the signal
# In short: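 Readout: fluorescent reporter transcripts resolved by capillary electrophoresis after RT-PCR. Transiently transfected HepG2, 24 h compound exposure, endogenous TF activity at cis promoter elements. Gain or loss of signal fitted relative to DMSO.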
# [6] = ATG_FoxO_CIS: Attagene CIS-FACTORIAL HepG2 Assay for human Forkhead box O (FoxO) (AID 2282943); conditions: HepG2 Attagene cis-reporter, FoxO element, mRNA; actives raise or lower the signal
# In short: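 HepG2, transient MRTU transfection (cis element, endogenous TFs). Dose 24 h. TriZol RNA → oligo(dT) RT → PCR → 6-FAM primer extension → HpaI cut → CE. Gain/loss vs DMSO.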
# [7] = ATG_GATA_CIS: Attagene CIS-FACTORIAL HepG2 Assay for human GATA Binding Protein (AID 2282944); conditions: HepG2 GATA cis-element reporter, Attagene multiplex mRNA; actives raise or lower the signal
# In short: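 After transfecting HepG2 cells with multiple cis-regulated reporter units, chemicals are dosed for 24 h; isolated RNA undergoes RT-PCR and fluorescent labeling before capillary electrophoresis, with activity expressed against DMSO.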
# [8] = ATG_GLI_CIS: Attagene CIS-FACTORIAL HepG2 Assay for human Zinc Finger Protein GLI1 (AID 2282945); conditions: HepG2, Attagene cis-factorial reporter mRNA, GLI element; actives raise or lower the signal
# In short: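 Bidirectional curve fits relative to DMSO, using reporter mRNA levels from RT-PCR plus capillary electrophoresis. Cells were HepG2 transiently carrying cis-regulated reporter constructs, harvested 24 h after dosing.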
# [9] = target: Bile acid receptor (Homo sapiens) (UniProt Q96RI1); assay: ATG_IR1_CIS: Attagene CIS-FACTORIAL HepG2 Assay for human Nuclear Receptor Subfamily 1 Group H Member 4 (NR1H4), IR1 submotif (AID 2282946); conditions: IR1 reporter transcription, actives raise or lower the signal
# In short: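 Cells (human HepG2) carry transiently transfected cis-promoter reporter transcription units. Compounds are incubated 24 h, total RNA is reverse-transcribed and amplified, and labelled fragments are resolved by capillary electrophoresis. Curves use DMSO as baseline.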
# [10] = ATG_GRE_CIS: Attagene CIS-FACTORIAL HepG2 Assay for human Glucocorticoid Response Elements (GRE) (AID 2282947); conditions: HepG2 GRE cis-reporter, Attagene multiplex mRNA; AC50: actives raise or lower the signal unless noted; outcome: actives raise or lower the signal unless noted
# In short: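 Assay uses human hepatoma HepG2 cells transfected with cis-promoter reporter units, exposed 24 h. mRNA from reporters detected by RT-PCR plus capillary electrophoresis; DMSO serves as negative control and baseline.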
# [11] = ATG_ISRE_CIS: Attagene CIS-FACTORIAL HepG2 Assay for human Interferon Regulatory Factor 1 (IRF1) binding to an Interferon-Stimulated Response Element (ISRE) (AID 2282948); conditions: HepG2 ISRE cis-reporter (Attagene), mRNA transcription readout; actives raise or lower the signal
# In short: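 Transiently transfected HepG2 cells carrying cis-element reporter units, dosed 24 hours. Reporter mRNA quantified by RT-PCR, fluorescent primer extension, HpaI digestion and capillary electrophoresis. Bidirectional fitting relative to DMSO.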
# [12] = ATG_M_32_CIS: Attagene CIS-FACTORIAL HepG2 Assay for M32 Transcription Factor (Internal Marker) (AID 2282949); conditions: HepG2 Attagene cis-factorial M32 reporter, mRNA; actives raise or lower the signal;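 further: background control marker of the multiplexed CIS panel rather than a real target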
# In short: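 Internal background marker read-out: RT-PCR/capillary electrophoresis fluorescence of reporter transcripts from transiently transfected HepG2 cells after 24 h chemical exposure. Activity fitted bidirectionally relative to DMSO negative control.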
# [13] = ATG_M_06_CIS: Attagene CIS-FACTORIAL HepG2 Assay for M06 Transcription Factor (Internal Marker) (AID 2282950); conditions: HepG2 Attagene CIS-FACTORIAL M06 internal marker reporter; actives raise or lower the signal
# In short: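 HepG2 liver cells, 24 h exposure. Reporter transcripts from transfected cis-element constructs quantified by RT-PCR/capillary electrophoresis fluorescence. Bidirectional curve fit against DMSO.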
# [14] = target: Hypoxia-inducible factor 1-alpha (Homo sapiens) (UniProt Q16665); assay: ATG_HIF1a_CIS: Attagene CIS-FACTORIAL HepG2 Assay for human Hypoxia Inducible Factor 1 (HIF1A) (AID 2282951); conditions: HepG2 Attagene cis-factorial HIF1a reporter transcription; actives raise or lower the signal
# In short: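 RT-PCR/capillary electrophoresis fluorescence readout of reporter transcripts from endogenous-TF-driven cis elements in transfected HepG2 cells, 24 h exposure; activity fitted in both directions against DMSO controls.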
# [15] = target: Hepatocyte nuclear factor 6 (Homo sapiens) (UniProt Q9UBC0); assay: ATG_HNF6_CIS: Attagene CIS-FACTORIAL HepG2 Assay for human Hepatocyte Nuclear Factor 6 (HNF6) (AID 2282952); conditions: HepG2 Attagene cis-factorial HNF6 reporter transcription; actives raise or lower the signal
# In short: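 Transiently transfected HepG2 cells expressing cis-regulated reporter transcription units were exposed to chemical for 24 h in a 24-well format. Reporter transcript abundance was determined by fluorescence capillary electrophoresis.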
# [16] = ATG_MRE_CIS: Attagene CIS-FACTORIAL HepG2 Assay for human Metal Responsive Element (MRE) (AID 2282954); conditions: HepG2 MRE cis-reporter transcription, Attagene multiplex; actives raise or lower the signal
# In short: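 After a 24 h chemical exposure, transiently transfected HepG2 cells yield RNA whose reporter sequences are amplified, FAM-labelled and sized by capillary electrophoresis. Curves are fitted bidirectionally relative to DMSO.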
# [17] = ATG_PBREM_CIS: Attagene CIS-FACTORIAL HepG2 Assay for human Phenobarbital-responsive Enhancer Module (PBREM) (AID 2282955); conditions: HepG2 PBREM cis-reporter, Attagene multiplexed transcription; actives raise or lower the signal
# In short: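 Reporter mRNA read by RT-PCR, 6-FAM primer extension, HpaI digestion and capillary electrophoresis. Transfected HepG2 cells, 24 h compound exposure. Gain or loss of signal fitted bidirectionally relative to DMSO baseline.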
# [18] = target: Paired box protein Pax-6 (Homo sapiens) (UniProt P26367); assay: ATG_Pax6_CIS: Attagene CIS-FACTORIAL HepG2 Assay for human Paired Box 6 (PAX6) (AID 2282956); conditions: HepG2 CIS-FACTORIAL PAX6 reporter transcription, RNA readout; actives raise or lower the signal
# In short: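 HepG2 cells transiently transfected with cis-promoter-driven multiplexed reporter units sensing endogenous transcription factor activity; 24 h chemical exposure. Reporter mRNA quantified by RT-PCR, 6-FAM labelling, HpaI digestion and capillary electrophoresis; bidirectional fit versus DMSO baseline.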
# [19] = ATG_PXRE_CIS: Attagene CIS-FACTORIAL HepG2 Assay for human Pregnane X Receptor Element (PXRE) (AID 2282957); conditions: HepG2 Attagene CIS-FACTORIAL PXRE reporter, mRNA; actives raise or lower the signal
# In short: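 Cis-element reporter mRNA in human hepatoma HepG2 cells is measured 24 h post-dosing by RT-PCR, primer-extension labeling and capillary electrophoresis; gain or loss of signal is fitted relative to DMSO.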
# [20] = target: Heat shock factor protein 1 (Homo sapiens) (UniProt Q00613); assay: ATG_HSE_CIS: Attagene CIS-FACTORIAL HepG2 Assay for human Heat Shock Transcription Factor 1 (HSE) (AID 2282953); conditions: HepG2 HSE cis-reporter, Attagene RNA transcription; actives raise or lower the signal
# In short: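 Endogenous transcription factor activity captured via cis-promoter reporter units transfected into HepG2; treatment lasted 24 h. Fluorescence intensity of reporter fragments analysed with bidirectional curve fitting, DMSO baseline.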
# Chain of Hepatocyte nuclear factor 3-beta (Homo sapiens) (Q9Y261 whole entry, looked up): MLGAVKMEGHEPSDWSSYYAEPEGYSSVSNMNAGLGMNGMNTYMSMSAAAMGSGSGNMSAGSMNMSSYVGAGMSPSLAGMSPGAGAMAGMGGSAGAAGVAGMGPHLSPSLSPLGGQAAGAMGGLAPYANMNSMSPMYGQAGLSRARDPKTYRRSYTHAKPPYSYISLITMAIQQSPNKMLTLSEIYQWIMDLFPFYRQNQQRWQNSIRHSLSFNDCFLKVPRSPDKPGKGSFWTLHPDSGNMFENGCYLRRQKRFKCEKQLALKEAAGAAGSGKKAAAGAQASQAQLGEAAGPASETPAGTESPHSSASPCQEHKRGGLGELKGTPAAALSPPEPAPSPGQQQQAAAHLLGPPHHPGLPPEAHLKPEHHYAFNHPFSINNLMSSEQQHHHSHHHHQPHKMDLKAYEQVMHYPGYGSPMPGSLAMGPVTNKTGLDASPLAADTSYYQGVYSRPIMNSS
# Chain of Bile acid receptor (Homo sapiens) (Q96RI1 whole entry, looked up, the tested form may be a part): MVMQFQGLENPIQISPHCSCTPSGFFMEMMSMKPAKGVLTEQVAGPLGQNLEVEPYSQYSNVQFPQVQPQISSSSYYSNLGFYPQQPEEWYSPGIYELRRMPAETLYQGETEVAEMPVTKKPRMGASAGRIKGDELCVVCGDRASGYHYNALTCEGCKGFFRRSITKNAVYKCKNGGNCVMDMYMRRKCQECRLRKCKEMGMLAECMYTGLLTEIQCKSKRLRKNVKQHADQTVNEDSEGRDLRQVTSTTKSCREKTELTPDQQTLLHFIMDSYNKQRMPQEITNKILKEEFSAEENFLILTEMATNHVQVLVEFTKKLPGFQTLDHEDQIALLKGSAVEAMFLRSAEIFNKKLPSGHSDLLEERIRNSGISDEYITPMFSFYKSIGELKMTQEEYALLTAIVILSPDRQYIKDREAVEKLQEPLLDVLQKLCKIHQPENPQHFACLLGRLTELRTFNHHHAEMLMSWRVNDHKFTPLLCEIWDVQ
# Chain of Hypoxia-inducible factor 1-alpha (Homo sapiens) (Q16665 whole entry, looked up): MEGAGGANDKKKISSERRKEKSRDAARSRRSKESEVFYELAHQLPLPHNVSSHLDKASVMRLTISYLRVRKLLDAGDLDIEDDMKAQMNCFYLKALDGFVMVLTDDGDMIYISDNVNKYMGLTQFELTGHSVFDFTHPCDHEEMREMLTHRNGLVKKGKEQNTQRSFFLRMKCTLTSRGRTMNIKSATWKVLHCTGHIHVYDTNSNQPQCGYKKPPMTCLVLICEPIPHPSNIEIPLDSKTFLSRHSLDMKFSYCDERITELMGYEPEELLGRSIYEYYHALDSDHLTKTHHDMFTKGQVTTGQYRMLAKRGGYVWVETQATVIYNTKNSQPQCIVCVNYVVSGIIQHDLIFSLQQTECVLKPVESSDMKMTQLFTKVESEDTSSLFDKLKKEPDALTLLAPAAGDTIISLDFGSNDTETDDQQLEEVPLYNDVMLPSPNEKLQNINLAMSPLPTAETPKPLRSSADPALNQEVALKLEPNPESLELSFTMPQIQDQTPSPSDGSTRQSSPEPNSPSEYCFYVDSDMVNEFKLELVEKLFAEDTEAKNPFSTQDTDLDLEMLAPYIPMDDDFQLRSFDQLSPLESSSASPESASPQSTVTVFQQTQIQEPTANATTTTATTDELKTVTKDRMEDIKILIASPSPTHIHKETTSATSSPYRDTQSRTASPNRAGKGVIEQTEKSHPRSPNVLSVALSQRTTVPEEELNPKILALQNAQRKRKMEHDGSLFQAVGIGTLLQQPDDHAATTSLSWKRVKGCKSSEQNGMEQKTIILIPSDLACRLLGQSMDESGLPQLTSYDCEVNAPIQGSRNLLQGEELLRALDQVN
# Chain of Heat shock factor protein 1 (Homo sapiens) (Q00613 whole entry, looked up, the tested form may be a part): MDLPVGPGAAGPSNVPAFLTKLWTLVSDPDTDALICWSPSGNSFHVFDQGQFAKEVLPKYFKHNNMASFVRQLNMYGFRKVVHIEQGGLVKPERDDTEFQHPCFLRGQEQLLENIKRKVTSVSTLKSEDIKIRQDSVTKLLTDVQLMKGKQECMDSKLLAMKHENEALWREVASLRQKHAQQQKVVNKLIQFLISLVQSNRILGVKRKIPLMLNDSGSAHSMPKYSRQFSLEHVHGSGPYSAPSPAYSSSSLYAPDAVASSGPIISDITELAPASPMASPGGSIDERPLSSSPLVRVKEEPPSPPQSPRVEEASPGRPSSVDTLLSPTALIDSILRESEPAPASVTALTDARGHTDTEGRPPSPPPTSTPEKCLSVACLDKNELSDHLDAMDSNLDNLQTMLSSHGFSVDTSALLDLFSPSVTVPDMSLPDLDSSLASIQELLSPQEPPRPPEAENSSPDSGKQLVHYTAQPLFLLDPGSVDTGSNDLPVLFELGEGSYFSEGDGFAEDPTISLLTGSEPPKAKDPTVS
# Chain of Paired box protein Pax-6 (Homo sapiens) (P26367 whole entry, looked up): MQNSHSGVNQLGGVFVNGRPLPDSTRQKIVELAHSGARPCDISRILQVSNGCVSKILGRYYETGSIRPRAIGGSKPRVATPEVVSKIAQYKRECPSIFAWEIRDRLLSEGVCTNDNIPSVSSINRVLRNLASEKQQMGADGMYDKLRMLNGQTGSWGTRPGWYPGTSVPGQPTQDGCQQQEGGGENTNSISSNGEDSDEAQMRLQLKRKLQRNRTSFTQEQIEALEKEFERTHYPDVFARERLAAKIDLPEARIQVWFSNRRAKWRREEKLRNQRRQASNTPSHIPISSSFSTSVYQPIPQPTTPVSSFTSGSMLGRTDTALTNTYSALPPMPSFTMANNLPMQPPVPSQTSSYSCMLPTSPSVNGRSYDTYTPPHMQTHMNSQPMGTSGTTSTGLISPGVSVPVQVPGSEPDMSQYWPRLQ
# Chain of Hepatocyte nuclear factor 6 (Homo sapiens) (Q9UBC0 whole entry, looked up): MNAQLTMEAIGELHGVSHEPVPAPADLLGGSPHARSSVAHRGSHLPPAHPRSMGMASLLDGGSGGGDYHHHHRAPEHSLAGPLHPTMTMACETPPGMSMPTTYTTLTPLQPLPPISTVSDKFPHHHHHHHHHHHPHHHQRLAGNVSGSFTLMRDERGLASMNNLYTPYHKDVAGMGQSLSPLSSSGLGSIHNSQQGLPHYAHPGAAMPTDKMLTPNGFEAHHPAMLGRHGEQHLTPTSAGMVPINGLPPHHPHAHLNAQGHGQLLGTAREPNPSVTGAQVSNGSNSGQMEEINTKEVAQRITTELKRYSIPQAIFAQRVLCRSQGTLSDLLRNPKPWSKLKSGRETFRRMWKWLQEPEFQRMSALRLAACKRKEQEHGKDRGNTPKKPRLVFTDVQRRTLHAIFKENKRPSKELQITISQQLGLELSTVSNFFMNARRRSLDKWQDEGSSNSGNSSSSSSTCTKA
structure (smiles),measurement,setting,value
O=C(O)C(F)(F)OC(F)(F)C(F)(F)OC(F)(F)C(F)(F)OC(F)(F)C(F)(F)C(F)(F)C(F)(F)F,AC50,[1],19.6 µM (active) and 25.7 µM (active)
same,outcome,[2],inactive
same,outcome,[3],inactive
same,outcome,[4],inactive
same,outcome,[5],inactive
same,outcome,[6],inactive
same,AC50,[7],76.5 µM (active)
same,outcome,[7],inactive
same,outcome,[8],inactive
same,outcome,[9],inactive
same,outcome,[10],inactive
same,AC50,[11],24.6 µM (active) and 26 µM (active)
same,outcome,[12],inactive
same,outcome,[13],inactive
same,AC50,[14],28.2 µM (active)
same,outcome,[14],inactive
same,AC50,[15],70.1 µM (active)
same,outcome,[15],inactive
same,AC50,[16],31.4 µM (active) and 28.9 µM (active)
same,outcome,[17],inactive
same,AC50,[18],25.9 µM (active) and 29.1 µM (active)
same,AC50,[19],11.1 µM (active) and 4.38 µM (active)
NC(=NCCCCCCN=C(N)/N=C(\N)Nc1ccc(Cl)cc1)/N=C(\N)Nc1ccc(Cl)cc1,AC50,[1],5.68 µM (active)
same,outcome,[1],inactive
same,AC50,[2],26.1 µM (active)
same,outcome,[2],inactive
same,AC50,[3],4.6 µM (active)
same,outcome,[3],inactive
same,AC50,[4],7.45 µM (active) and 6.93 µM (active)
same,outcome,[4],inactive
same,outcome,[5],inactive
same,AC50,[6],22.9 µM (active)
same,outcome,[6],inactive
same,outcome,[7],inactive
same,outcome,[8],inactive
same,AC50,[10],23.2 µM (active) and 25.6 µM (active)
same,outcome,[10],inactive
same,AC50,[11],5.9 µM (active) and 6.55 µM (active)
same,outcome,[11],inactive
same,AC50,[12],23.4 µM (active) and 23.8 µM (active)
same,outcome,[12],inactive
same,outcome,[13],inactive
same,outcome,[14],inactive
same,outcome,[20],inactive
same,AC50,[16],2.62 µM (active) and 2.68 µM (active) and 1.87 µM (active)
same,AC50,[17],4.31 µM (active)
same,outcome,[17],inactive
same,outcome,[18],inactive
same,outcome,[19],inactive
CC(=O)Nc1ccc(S(N)(=O)=O)cc1,outcome,[1],inactive
same,outcome,[2],inactive
same,outcome,[3],inactive
same,outcome,[4],inactive
same,outcome,[5],inactive
same,outcome,[6],inactive
same,outcome,[7],inactive
same,outcome,[8],inactive
same,outcome,[9],inactive
same,outcome,[10],inactive
same,outcome,[11],inactive
same,outcome,[12],inactive
same,outcome,[13],inactive
same,outcome,[14],inactive
same,outcome,[15],inactive
same,outcome,[20],inactive
same,outcome,[16],inactive
same,outcome,[17],inactive
same,outcome,[18],inactive
same,outcome,[19],inactive
C=CC(=O)OCCC(F)(F)C(F)(F)C(F)(F)C(F)(F)C(F)(F)C(F)(F)C(F)(F)C(F)(F)F,outcome,[1],inactive
same,outcome,[2],inactive
same,AC50,[3],22.6 µM (active)
same,outcome,[4],inactive
same,outcome,[5],inactive
same,outcome,[6],inactive
same,outcome,[7],inactive
same,outcome,[8],inactive
same,outcome,[9],inactive
same,outcome,[10],inactive
same,outcome,[11],inactive
same,outcome,[12],inactive
same,outcome,[13],inactive
same,outcome,[14],inactive
same,outcome,[15],inactive
same,outcome,[20],inactive
same,outcome,[16],inactive
same,outcome,[17],inactive
same,outcome,[18],inactive
same,outcome,[19],inactive
CCCCCCCCCCCC[N+](C)(C)Cc1ccccc1,AC50,[1],17.3 µM (active)
same,outcome,[1],inactive
same,outcome,[2],inactive
same,AC50,[4],11.1 µM (active)
same,outcome,[4],inactive
same,outcome,[5],inactive
same,outcome,[6],inactive
same,outcome,[7],inactive
same,outcome,[10],inactive
same,outcome,[11],inactive
same,AC50,[12],20.3 µM (active)
same,outcome,[12],inactive
same,outcome,[13],inactive
same,outcome,[14],inactive
same,AC50,[20],18.7 µM (active)
same,outcome,[20],inactive
same,outcome,[16],inactive
same,outcome,[17],inactive
same,outcome,[18],inactive
same,outcome,[19],inactive
